In assay [1] the target is Luciferin 4-monooxygenase (Photinus pyralis) (UniProt P08659). The assay can be described thus: Biochemical firefly luciferase enzyme assay for NPC (AID 624030).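 Also: purified P. pyralis luciferase at 10 nM with luciferin and ATP substrate; nearly all actives have a fitted effect of over 70% in size.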 An outline of the steps: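 Counter-screen for direct inhibition of the luciferase enzyme by approved-drug library compounds, run at 10 nM enzyme in 50 mM Tris acetate (final). Luminescence was read within 5 min of enzyme-buffer addition and normalized to PTC124 versus DMSO (0%).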

A short description of assay [2]: S16 Schwann cell PMP22 intronic element beta-lactamase assay (AID 624044; calls by dose curve; also: nearly all actives have a fitted effect of over 15% in size; also: potency is read from the fitted curve at half-maximal effect). The following applies: S16 rat Schwann cells, PMP22 element beta-lactamase FRET, 24 h; ratio activity, negative = inhibition: at 38.3 µM (top of the series). Put shortly:
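Beta-lactamase reporter under a PMP22 intronic regulatory element in stable S16 rat Schwann cells; 24 h compound exposure. 460 nm blue signal normalized between DMSO (0%) and potassium clavulanate, with 535 nm FRET tracking viability; curves classed by r2 and response.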

In a further assay the test system is 7G8. The assay can be described thus: qHTS profiling for inhibitors of Plasmodium falciparum proliferation (AID 504749). Also: nearly all actives have a fitted effect of over 60% in size. Also: potency is read from the fitted curve at half-maximal effect. Conditions: P. falciparum in erythrocytes, SYBR Green DNA, 72 h; series mostly up to 28.7 µM. An outline of the steps: (§1)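 Quantitative HTS: compounds pinned into medium, infected erythrocytes added (0.3% parasitemia, 2.5% hematocrit), 72 h culture at 37 C under 5% CO2. Saponin/Triton lysis with SYBR Green I, overnight RT, then fluorescence read.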
A general note: In qHTS, concentration-response curves come from the screen itself.

A further assay concerns ATS95. Described as above. The following applies: P. falciparum in erythrocytes, SYBR Green DNA, 72 h; series mostly up to 28.7 µM. An outline of the steps: as §1
In another assay the test system is CP215. Described as above. Conditions: P. falciparum in erythrocytes, SYBR Green DNA, 72 h; series mostly up to 28.7 µM. Put shortly: as §1
A further assay has as its system CP247. Described as above. Conditions: P. falciparum in erythrocytes, SYBR Green DNA, 72 h; series mostly up to 28.7 µM. An outline of the steps: as §1
The test system of another assay is CP260. Described as above. Conditions: P. falciparum in erythrocytes, SYBR Green DNA, 72 h; series mostly up to 28.7 µM. Put shortly: as §1
A further assay concerns CP266. Described as above. Conditions: P. falciparum in erythrocytes, SYBR Green DNA, 72 h; series mostly up to 28.7 µM. An outline of the steps: as §1
In the next assay the test system is CP291. The description is as above. Conditions: P. falciparum in erythrocytes, SYBR Green DNA, 72 h; series mostly up to 28.7 µM. Put shortly:
as §1

For another assay, the system named is CP297. Described as above. Conditions: P. falciparum in erythrocytes, SYBR Green DNA, 72 h; series mostly up to 28.7 µM. An outline of the steps: as §1
For a further assay, the system named is CP335. Described as above. Conditions: P. falciparum in erythrocytes, SYBR Green DNA, 72 h; series mostly up to 28.7 µM. An outline of the steps: as §1
Another assay concerns DIV17. The description is as above. Conditions: P. falciparum in erythrocytes, SYBR Green DNA, 72 h; series mostly up to 28.7 µM. An outline of the steps: as §1
In a further assay the test system is GB4. The description is as above. The following applies: P. falciparum in erythrocytes, SYBR Green DNA, 72 h; series mostly up to 28.7 µM. Put shortly: as §1
The next assay relates to P93_24. Described as above. The following applies: P. falciparum in erythrocytes, SYBR Green DNA, 72 h; series mostly up to 28.7 µM. Put shortly:
as §1

A further assay relates to PC15. The description is as above. The following applies: P. falciparum in erythrocytes, SYBR Green DNA, 72 h; series mostly up to 28.7 µM. Put shortly:
as §1

The test system of the next assay is PC26. The assay is described as above. Conditions: P. falciparum in erythrocytes, SYBR Green DNA, 72 h; series mostly up to 28.7 µM. An outline of the steps:
as §1

In a further assay the test system is TAB109. The description is as above. Conditions: P. falciparum in erythrocytes, SYBR Green DNA, 72 h; series mostly up to 28.7 µM. An outline of the steps: as §1
A further assay relates to TAB165. The description is as above. The following applies: P. falciparum in erythrocytes, SYBR Green DNA, 72 h; series mostly up to 28.7 µM. Put shortly: as §1
A short description of assay [3]: S16 Schwann cell viability assay (CellTiter-Glo assay) (AID 624031). Also: nearly all actives have a fitted effect of over 70% in size. An outline of the steps:
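Native S16 rat Schwann cells in DMEM/10% FBS without phenol red were incubated overnight, then exposed to compounds for 24 h at 37 °C/5% CO2. Viability was read as ATP luminescence (CellTiter-Glo), normalized to no-cell wells and DMSO (0%).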
Background: ATP-based viability assays read luminescence as a measure of living cells.

In the next assay the test system is PC49. The assay can be described thus: qHTS profiling for inhibitors of Plasmodium falciparum proliferation (AID 504749). Also: nearly all actives have a fitted effect of over 60% in size. Also: potency is read from the fitted curve at half-maximal effect. The following applies: P. falciparum in erythrocytes, SYBR Green DNA, 72 h; series mostly up to 28.7 µM. An outline of the steps: as §1

Inconclusive results are not listed. The source made the active and inactive calls. Unless noted, calls follow the shape of the dose curve; as a rule, active = well fitted curve in the direction sought with a large enough effect; inconclusive = small, poorly fitted or top-dose-only effect, or another doubt; inactive = no such curve, though single readings can be large; an effect the other way counts as inactive or inconclusive.

Sequence of Luciferin 4-monooxygenase (Photinus pyralis) (P08659 whole entry, looked up): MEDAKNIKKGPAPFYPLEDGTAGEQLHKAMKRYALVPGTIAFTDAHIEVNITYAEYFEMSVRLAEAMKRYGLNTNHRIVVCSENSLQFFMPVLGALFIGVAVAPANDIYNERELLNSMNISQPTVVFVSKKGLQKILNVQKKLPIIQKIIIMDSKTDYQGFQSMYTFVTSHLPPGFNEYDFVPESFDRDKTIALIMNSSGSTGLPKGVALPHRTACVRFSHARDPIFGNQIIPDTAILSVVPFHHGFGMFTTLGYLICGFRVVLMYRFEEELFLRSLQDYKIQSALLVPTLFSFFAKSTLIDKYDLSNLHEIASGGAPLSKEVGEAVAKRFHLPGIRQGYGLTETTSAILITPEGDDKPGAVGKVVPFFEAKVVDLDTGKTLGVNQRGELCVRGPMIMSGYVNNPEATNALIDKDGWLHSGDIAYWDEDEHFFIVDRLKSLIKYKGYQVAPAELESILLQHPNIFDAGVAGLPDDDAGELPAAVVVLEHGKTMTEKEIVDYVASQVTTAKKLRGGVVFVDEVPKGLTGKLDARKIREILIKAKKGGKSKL

For `CC[C@@]1(O)C[C@H](O[C@H]2C[C@@H](N(C)C)[C@@H](O[C@H]3C[C@@H](O)[C@@H](O[C@H]4CCC(=O)[C@@H](C)O4)[C@@H](C)O3)[C@@H](C)O2)c2c(cc3c(c2O)C(=O)c2c(O)cccc2C3=O)[C@H]1C(=O)OC`, the Potency result in [1] is “inactive”. The Potency in [2] is 199 nM (active); in the assay with 7G8, 39.8 nM (active); in the assay with ATS95 it was 316 nM (active); with CP215, 849 nM (active); with CP247, 251 nM (active); with CP260, 39.8 nM (active). The Potency is 1200 nM (active) in the assay on CP266; 849 nM (active) in the assay with CP291; 953 nM (active) in the assay with CP297; 169 nM (active) in the assay on CP335; 478 nM (active) in the assay on DIV17; 601 nM (active) with GB4. Moreover, the Potency in the assay on P93_24 is 316 nM (active); in the assay with PC15 it was 158 nM (active); in the assay on PC26 it was 1200 nM (active); with TAB109, 224 nM (active); with TAB165, 141 nM (active).

Consider `CC1OC(OCC2OC(Oc3c(-c4ccc(OCCO)c(OCCO)c4)oc4cc(OCCO)cc(O)c4c3=O)C(O)C(O)C2O)[C@@H](O)C(O)C1O` (some centres not stated), for which the Potency entry (in assay [1]; in assay [3]; in assay [2]; with 7G8; in the assay on ATS95; in the assay on CP215) was “inactive” each time. For the same compound, the Potency result in the assay on CP247, with CP260, in the assay with CP266, in the assay on CP291, with CP297 and in the assay on CP335 was “inactive” each time. Further, the Potency entry with DIV17, in the assay on GB4, in the assay on PC15, in the assay with PC26, with PC49 and in the assay on TAB109 was “inactive” in each case. Also, in the assay on TAB165, the Potency result was “inactive”.

For the compound `CN1[C@@H]2CC[C@@H]1CC(OC(=O)[C@H](CO)c1ccccc1)C2` (some centres not stated), the Potency entry (in assay [1]; in [3]; in assay [2]; in the assay on 7G8; in the assay on ATS95; with CP215) was “inactive” in each case. Also, the Potency entry in the assay on CP247, in the assay with CP260, in the assay on CP266, in the assay with CP291, in the assay on CP297 and with CP335 was “inactive” in each case. In addition, the Potency entry with DIV17, in the assay with GB4, in the assay on P93_24, with PC26, in the assay with TAB109 and in the assay with TAB165 was “inactive” in each case.

Consider `CC(=O)NC[C@@H]1CN(c2ccc(N3CCOCC3)c(F)c2)C(=O)O1`, for which the Potency result (in [1]; in [3]; in assay [2]; with 7G8; in the assay with ATS95; in the assay with CP215) was “inactive” throughout. In addition, the Potency entry in the assay on CP247, with CP260, in the assay on CP266, with CP291, in the assay with CP297 and in the assay with CP335 was “inactive” each time. In addition, the Potency entry in the assay with DIV17, with GB4, with P93_24, with PC15, in the assay on PC26 and with PC49 was “inactive” each time. Further, the Potency entry in the assay on TAB109 and in the assay on TAB165 was “inactive” each time.

For `CC(CCC(=O)O)C1CCC2C3C(=O)C[C@@H]4CC(=O)CC[C@@]4(C)C3CC(=O)[C@]12C` (some centres not stated), the Potency result (in assay [1]; in assay [3]; in assay [2]; with 7G8; with ATS95; in the assay on CP215) was “inactive” throughout. The Potency entry with CP247, in the assay with CP260, in the assay with CP266, in the assay with CP291, in the assay on CP297 and in the assay with GB4 was “inactive” each time. Further, the Potency result in the assay with P93_24, in the assay with PC15, in the assay on PC26, with PC49, with TAB109 and with TAB165 was “inactive” each time.

With `OC[C@@H]1O[C@](CO)(O[C@H]2O[C@H](CO)[C@@H](O)[C@H](O)[C@H]2O)[C@H](O)[C@H]1O`, the Potency entry (in [3]; in assay [2]; in the assay on 7G8; in the assay with ATS95; with CP215; in the assay with CP247) was “inactive” throughout. Also, the Potency result in the assay on CP260, in the assay with CP266, in the assay with CP291, in the assay on CP297, with CP335 and in the assay with DIV17 was “inactive” in each case. For the same compound, the Potency entry in the assay on GB4, in the assay with P93_24, in the assay with PC15, with PC26, with PC49 and in the assay on TAB109 was “inactive” each time. Also, the Potency result in the assay on TAB165 was “inactive”.

The values above are taken from PubChem BioAssay (NCATS).
